{"source": "PubChem BioAssay AID1076", "about": "(NMMLSC, 2008)", "assay": "cytotoxicity in LNCaP prostate cells – cell-based, cell event count, single point, cytotoxicity control for prostate differentiation activator project, confirmation (AID 1076);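 also: counts scatter-gated live cells after medium removal discards detached dead cells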", "details": "LNCaP cell loss, flow cytometry event count, 4 d, stronger effect = lower value", "note": "The source made the active and inactive calls.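 The calls were made as follows: active = cell event count below 40, meaning activity score above 60 where score is 100 minus count; inactive = the rest.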"}
{"molecule": "Cc1cc(=O)n2nc(N3CCCC3C(=O)NCc3ccccn3)sc2n1", "note": "(stereo unspecified)", "values": [{"measurement": "cell event count", "setting": "at 100 µM", "value": "101 (inactive)"}, {"measurement": "cell event count", "setting": "event count, at 10 µM", "value": 61}]}
{"molecule": "Cc1cc(NC(=O)CSc2nnc(Cn3c(=O)sc4ccccc43)n2-c2ccccc2C)no1", "values": [{"measurement": "cell event count", "setting": "at 100 µM", "value": "200 (inactive)"}, {"measurement": "cell event count", "setting": "event count, at 10 µM", "value": 121}]}
{"molecule": "COc1ccc(-c2nc(CN3CCC(C(=O)N4CCc5ccccc54)CC3)c(C)o2)cc1OC", "values": [{"measurement": "cell event count", "setting": "at 100 µM", "value": "16 (inactive)"}, {"measurement": "cell event count", "setting": "event count, at 10 µM", "value": 298}]}
{"molecule": "Cc1oc(-c2cccc(Cl)c2)nc1CN1CCC(C(=O)NCCCN2CCCC2=O)CC1", "values": [{"measurement": "cell event count", "setting": "at 100 µM", "value": "166 (inactive)"}, {"measurement": "cell event count", "setting": "event count, at 10 µM", "value": 190}]}
{"molecule": "CCOC(=O)CSc1nnc(CNC(=O)c2ccccc2OC)n1-c1ccc(OC)cc1", "values": [{"measurement": "cell event count", "setting": "at 100 µM", "value": "256 (inactive)"}, {"measurement": "cell event count", "setting": "event count, at 10 µM", "value": 156}]}
{"molecule": "Cc1ccccc1-c1nc(CN2CCCC(C(=O)NCc3cccnc3)C2)c(C)o1", "note": "(stereo unspecified)", "values": [{"measurement": "cell event count", "setting": "at 100 µM", "value": "124 (inactive)"}, {"measurement": "cell event count", "setting": "event count, at 10 µM", "value": 135}]}
{"molecule": "CCN(CC)CCCNc1oc(-c2cccc(Cl)c2)nc1C#N", "values": [{"measurement": "cell event count", "setting": "at 100 µM", "value": "32 (inactive)"}, {"measurement": "cell event count", "setting": "event count, at 10 µM", "value": 227}]}
{"molecule": "Cc1oc(-c2ccc(Cl)cc2)nc1CN1CCC(C(=O)N2CCN(Cc3ccccc3)CC2)CC1", "values": [{"measurement": "cell event count", "setting": "at 100 µM", "value": "3 (inactive)"}, {"measurement": "cell event count", "setting": "event count, at 10 µM", "value": 224}]}
{"molecule": "CSc1nc2ccc(Nc3nc(N4CCOCC4)nc(N4CCOCC4)n3)cc2s1", "values": [{"measurement": "cell event count", "setting": "at 100 µM", "value": "48 (inactive)"}, {"measurement": "cell event count", "setting": "event count, at 10 µM", "value": 138}]}
{"molecule": "O=C(Nc1ccc2oc(Cc3ccc(Cl)cc3)nc2c1)c1cccnc1", "values": [{"measurement": "cell event count", "setting": "at 100 µM", "value": "17 (inactive)"}, {"measurement": "cell event count", "setting": "event count, at 10 µM", "value": 96}]}
{"molecule": "O=C(NCCCN1CCN(c2ccccc2F)CC1)C1CCN(S(=O)(=O)c2cccs2)CC1", "values": [{"measurement": "cell event count", "setting": "at 100 µM", "value": "44 (inactive)"}, {"measurement": "cell event count", "setting": "event count, at 10 µM", "value": 95.5}]}
{"molecule": "O=C(CSc1nc2c(c(=O)n1-c1ccc(F)cc1)SCC2)NCC1CCCO1", "note": "(stereo unspecified)", "values": [{"measurement": "cell event count", "setting": "at 100 µM", "value": "207 (inactive)"}, {"measurement": "cell event count", "setting": "event count, at 10 µM", "value": 132}]}
{"molecule": "Cc1oc(-c2ccc(Cl)cc2)nc1CN1CCC(C(=O)N2CCc3ccccc3C2)CC1", "values": [{"measurement": "cell event count", "setting": "at 100 µM", "value": "18 (inactive)"}, {"measurement": "cell event count", "setting": "event count, at 10 µM", "value": 320}]}
